# From publication PMC5540273 (PLoS ONE, 2017)
# System: MAP3K15
# Details: concentration: 1 μM, replicates: in singlicate; n = 1
# 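Note: KINOMEscan kinase panel screen.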
row,Structure (SMILES),%Inh [%]
1,CCC(=O)c1c(-c2ccccc2)c2cc(Cl)ccc2c(=O)n1Cc1cc(S(C)(=O)=O)n(CCC(C)(C)O)n1,43
2,COc1cccc(C2=C(Nc3cccc(C(=O)O)c3)C(=O)NC2=O)c1 [SB-390770],1
3,CCc1nc(-c2cccc(C)c2)c(-c2ccncc2)s1,0
4,CCC(=O)c1c(-c2ccccc2)c2cc(Cl)ccc2c(=O)n1Cc1cc(C(=O)NC2CC2)n(C)n1,11
5,CCS(=O)(=O)c1ccc(OC)c(Nc2ncc(-c3ccc(F)cc3)o2)c1.Cl [GW591947],0
6,COc1cccc(C2=C(N(C)c3ccccc3)C(=O)NC2=O)c1 [SB-334865],0
7,CCCC(=O)Nc1n[nH]c2ncc(-c3cccc4ccccc34)cc12 [SB-642057],0
8,C[C@@H]1CC[C@H](C(=O)NC2CCCCC2)CN1c1cc(-c2ccc3c(N)n[nH]c3c2)nc(N)n1 [GSK2291363],0
9,COc1cc(Nc2nccc(N3CCC(NC(=O)C(C)c4ccc(Cl)cc4)C3)n2)cc(OC)c1OC (stereo not shown) [GSK1379757],0
10,O=C(Nc1n[nH]c2nc(-c3ccccc3)c(Cl)cc12)C1CC1 [SB-734909],60
11,CN1C(=O)C(Nc2ccccc2)=C(c2ccccc2)C1=O [SB-300079],0
12,CCn1c(-c2nonc2N)nc2ccccc21 [SB-693162/GW549034],54
13,Nc1nc(-c2ccccc2F)c(-c2ccnc3ccccc23)s1 [GW560459],0
14,Cc1ccc(Oc2ccc(Nc3ncnc4cc[nH]c34)cc2C)cn1,38
15,O=C(NCc1cccs1)c1cc(C(=O)c2c(Cl)cccc2Cl)c[nH]1 [GW823670],0
16,COc1ccc(-c2cc3c(C)nc(N)nc3n([C@H]3CC[C@H](O)CC3)c2=O)cn1,0
17,COc1cc2ncn(-c3cc(OCc4ccncc4Br)c(C(N)=O)s3)c2cc1OC [GW854278],0
18,Cc1cc(Nc2nc(-c3cccc(C)n3)nc3ccccc23)ccn1 [GW872411],0
19,COc1ccc(CNC(=O)NC2CCN(c3ccnc(Nc4ccc(F)cc4)n3)C2)cc1 (stereo not shown) [GSK1379706],12
20,COc1cc(Nc2nccc(N3CCC(NC(=O)C4COc5ccccc5O4)C3)n2)cc(OC)c1OC (stereo not shown) [GSK1379761],0
21,COc1cccc(-n2cnc3c(N)ncnc32)c1 [SKF-97416],22
22,CCC(=O)c1c(-c2ccccc2)c2cc(Cl)ccc2c(=O)n1Cc1cc(S(C)(=O)=O)n(CC(F)F)n1,2

# System: MAP3K1
# Details: concentration: 1 μM, replicates: in singlicate; n = 1
row,Structure (SMILES),%Inh [%]
1,COC(=O)c1c(-c2ccccc2)c2cc(Br)ccc2c(=O)n1Cc1ccc(S(C)(=O)=O)cc1,27
2,Cc1nnc(-c2ccc(C)c(-c3ccc(C(=O)O)cc3)c2)o1 [GW608005],0
3,COc1cc2nccc(Nc3ccc(OCc4ccc(NC(C)=O)cc4)cc3)c2cc1OC.Cl [GW440135],0
4,Cc1nc(N(C)[C@H]2CN(C(=O)CC#N)CC[C@H]2C)c2cc[nH]c2n1,10
5,Nc1nc(N)c2nc(-c3ccccc3)[nH]c2n1 [SKF-12778],9
6,Cl.c1ccc(Cn2cnc3cc(Nc4ncnc5ccccc45)ccc32)cc1 [GW272142],5
7,COC(=O)c1c(-c2ccccc2)c2cc(Br)ccc2c(=O)n1Cc1ccc(NC(=O)CCC(=O)O)cc1,12
8,O=C(Nc1ccc2c(c1)OCO2)NC1CCN(c2ccnc(NCc3ccc(F)cc3)n2)CC1 [GSK1379859],8
9,Cc1ccccc1COc1cc(-n2cnc3cc(Cl)ccc32)sc1C(N)=O [GW813349],32
10,Nc1n[nH]c2ncc(-c3ccccc3)cc12 [SB-517081],6
11,COc1ccc(-c2coc3ccc(-c4nnc(SCc5cccc(C#N)c5)o4)cc23)cc1,7
12,Cc1cccc(-c2nc(Nc3ccc4c(cnn4C)c3)c3ccccc3n2)n1 [GW876731],0
13,CN(C)c1cc(-c2ccc3c(N)n[nH]c3c2)nc(N)n1 [GSK2219329],0
14,COc1cc2ncn(-c3cc(OCCCc4ccccc4)c(C(N)=O)s3)c2cc1OC [GSK205189],22
15,CCC(=O)c1c(-c2ccccc2)c2cc(Cl)ccc2c(=O)n1Cc1cc(S(C)(=O)=O)n(CCC(C)(C)O)n1,3
16,COc1cccc(C2=C(Nc3cccc(C(=O)O)c3)C(=O)NC2=O)c1 [SB-390770],25
17,CCc1nc(-c2cccc(C)c2)c(-c2ccncc2)s1,0
18,CCC(=O)c1c(-c2ccccc2)c2cc(Cl)ccc2c(=O)n1Cc1cc(C(=O)NC2CC2)n(C)n1,9

row,Structure (SMILES),%Inh [%]
1,CCS(=O)(=O)c1ccc(OC)c(Nc2ncc(-c3ccc(F)cc3)o2)c1.Cl [GW591947],0
2,COc1cccc(C2=C(N(C)c3ccccc3)C(=O)NC2=O)c1 [SB-334865],1
3,CCCC(=O)Nc1n[nH]c2ncc(-c3cccc4ccccc34)cc12 [SB-642057],7
4,C[C@@H]1CC[C@H](C(=O)NC2CCCCC2)CN1c1cc(-c2ccc3c(N)n[nH]c3c2)nc(N)n1 [GSK2291363],21
5,COc1cc(Nc2nccc(N3CCC(NC(=O)C(C)c4ccc(Cl)cc4)C3)n2)cc(OC)c1OC (stereo not shown) [GSK1379757],1
6,O=C(Nc1n[nH]c2nc(-c3ccccc3)c(Cl)cc12)C1CC1 [SB-734909],37
7,CN1C(=O)C(Nc2ccccc2)=C(c2ccccc2)C1=O [SB-300079],0
8,CCn1c(-c2nonc2N)nc2ccccc21 [SB-693162/GW549034],46
9,Nc1nc(-c2ccccc2F)c(-c2ccnc3ccccc23)s1 [GW560459],3
10,Cc1ccc(Oc2ccc(Nc3ncnc4cc[nH]c34)cc2C)cn1,0
11,O=C(NCc1cccs1)c1cc(C(=O)c2c(Cl)cccc2Cl)c[nH]1 [GW823670],0
12,COc1ccc(-c2cc3c(C)nc(N)nc3n([C@H]3CC[C@H](O)CC3)c2=O)cn1,0
13,COc1cc2ncn(-c3cc(OCc4ccncc4Br)c(C(N)=O)s3)c2cc1OC [GW854278],65
14,Cc1cc(Nc2nc(-c3cccc(C)n3)nc3ccccc23)ccn1 [GW872411],0
15,COc1ccc(CNC(=O)NC2CCN(c3ccnc(Nc4ccc(F)cc4)n3)C2)cc1 (stereo not shown) [GSK1379706],2
16,COc1cc(Nc2nccc(N3CCC(NC(=O)C4COc5ccccc5O4)C3)n2)cc(OC)c1OC (stereo not shown) [GSK1379761],2
17,COc1cccc(-n2cnc3c(N)ncnc32)c1 [SKF-97416],29
18,CCC(=O)c1c(-c2ccccc2)c2cc(Cl)ccc2c(=O)n1Cc1cc(S(C)(=O)=O)n(CC(F)F)n1,0
